# According to PubChem BioAssay (NCATS):
# Inconclusive results are not listed. A call without a number means that no potency is given here. Calls of active or inactive are those of the source. The call rests on the fitted dose curve; in most records, active means well fitted inhibition curve with a large enough effect; inconclusive means small, poorly fitted or top-dose-only effect; inactive means no such curve, though single readings can be large or run the other way. Where a SMILES comes first, the peptide text is derived from it. [ ]: non-standard residue; d: D form. The star is where a group is joined. Dolaproine = CO[C@@H]([C@@H]1CCCN1)[C@@H](C)C(=O)O; Dil = CC[C@H](C)[C@H](NC)[C@@H](CC(=O)O)OC; Doe = c1ccc(C[C@H](N*)c2nccs2)cc1; Aib = CC(C)(N)C(=O)O
# Test system: Zika virus NS2B-NS3 protease (linked construct)
# Assay: Primary screen NINDS Rhodamine qHTS for Zika virus inhibitors (AID 1347160); further: nearly all actives have a fitted effect of over 55% in size
# Conditions: purified NS2B-NS3 protease, Rhodamine110 substrate fluorescence; series mostly up to 57.1 µM
# From the text: Avindra Nath, Ph.D., National Institute of Neurological Disorders and Stroke (NINDS), Bethesda, MD
# Radhakrishnan Padmanabhan, Ph.D., Georgetown University (GU), Washington D.C.
# Zika Virus causes congenital defects, including microcephaly and is associated with Guillain-Barre syndrome, eningoencephalitis and myelitis in infected adult. […] Using a target-based approach, we hope to establish a screening paradigm to uncover novel, cell-active NS2B-NS3 protease (Zika Virus) specific inhibitors from NCATS' collection of small molecules using qHTS.
# Four assay panel was created to identify potential Zika Virus inhibitors. Namely, (1) GU unlinked NS2B-NS3 AMC tagged protease qHTS, (2) GU unlinked NS2B-NS3 Rhodamine tagged protease qHTS, (3) NINDS linked NS2B-NS3 AMC tagged protease qHTS, (4) NINDS linked NS2B-NS3 Rhodamine tagged protease qHTS. Active compounds were re-acquired and re-screened to confirm inhibition. Inhibitors were further screened against various confirmatory and counterscreens in dose response format.
# Early Translation Branch (ETB)
# National Center for Advancing Translational Sciences (NCATS), Rockville, MD
# National Institute of Health (NIH), Bethesda, Maryland
# For the linked assay, Nath lab (NINDS) provided the purified linked NS2B-NS3 protease which is consists of hydrophilic domain of NS2B linked to the NS3 protease domain by a flexible (-[…]-) linker. Control compound aprotinin is obtained from Thermo Scientific (#78432; Waltham, Massachusetts). Rhodamine110 substrate ([N-Cbz]-Nle-Lys-Arg-Arg-Rhod110-Arg-Arg-Lys-Nle-[N-Cbz]) was purchased from either Genscript or Bachem.
# 1536-well Protease (Rhodamine110 Substrate) Assay:
# Briefly, 3 microL of enzyme (25 nM final concentration), in assay buffer (10 mM Tris-HCl pH 8.0 with 0.01% Tween 20) were dispensed into a 1,536-well solid-bottom black plate (Greiner Bio One, Monroe, NC). Twenty-three nL of compounds (final concentration range 7.28 nM to 114 microM) or control Aprotinin (final concentration range 3.47 nM to 114 microM) were transferred via Wako Pin-tool (Wako Automation, Richmond, VA). Samples were incubated (room temperature, protected from light) for 15 minutes followed by a 1 microL Rhodamine110 substrate addition (1.5 microM final concentration). Plates were then immediately read on a ViewLux High-throughput CCD imager (PerkinElmer, Waltham, MA) equipped with FITC fluorescence optics (480(20) nm excitation, 540(25) nm emission), then incubated (room temperature, protected from light) for 15 minutes (~15% conversion). The change in fluorescence intensity over the 15-minute reaction period was normalized against no-inhibitor and no-enzyme controls and the resulting percent inhibition data were fitted to a 4-parameter Hill equation. Aprotinin was used as intraplate control.
# Potency means the concentration at half of the fitted maximal effect.
row,Compound,Potency
1,CC[C@@H]1CN2CC[C@@]3(O)C(=Nc4cccc(OC)c43)[C@@H]2C[C@@H]1/C(=C\OC)C(=O)OC,inactive
2,c1ccc([C@@H]2C[C@H]2NC2CCNCC2)cc1,inactive
3,C[C@@H]1C[C@@H](O)[C@]2(O)O[C@@H]3C[C@@]4(C=O)C(CC[C@@H]5C4CC[C@]4(C)[C@@](O)(C6=CC(=O)OC6)CC[C@]54O)C[C@H]3OC2O1 (stereo not given in full),inactive
4,CO[C@H](c1ccccc1)[C@H]1NC(=O)C(C)NC(=O)C(C[C@@H](C)CO)N(C)C(=O)[C@@H](C(O)c2cn(C(C)(C)C3CO3)c3ccccc23)NC(=O)C(C(C)C=C(C)C)NC(=O)C(CC(C)C)N(C)C(=O)C(C(C)C)NC1=O (stereo not given in full),21.6 µM (active)
5,C[C@H](Nc1ncnc2nc[nH]c12)c1nc2ccc(F)cc2c(=O)n1-c1ccccc1,inactive
6,N#CC(O[C@@H]1O[C@H](CO)[C@@H](O)[C@H](O)[C@H]1O)c1ccccc1 (stereo not given in full),inactive
7,C[C@H]1C/C=C/[C@H]2[C@@H]3O[C@]3(C)[C@@H](C)[C@H]3[C@H](Cc4ccccc4)NC(=O)[C@]32OC(=O)O/C=C/[C@@](C)(O)C1=O,inactive
8,COC(=O)[C@]12CCCC(C)(C)C1CCc1cc(C(C)C)c(O)c(O)c12 (stereo not given in full),14.1 µM (active)
9,C=C(C)C(=O)O[C@H]1[C@@H]2[C@H](C)C(=O)O[C@@H]2C[C@@H](C)[C@@H]2C=CC(=O)[C@]21C,inactive
10,COC1CC(O[C@H]2CC[C@@]3(C)C(CCC4C3CC[C@]3(C)C(C5=CC(=O)OC5)CCC43O)C2)OC(C)C1OC1OC(COC2OC(CO)C(O)C(O)C2O)C(O)C(O)C1O (stereo not given in full),inactive
11,CCOC(=O)c1ccc(-c2ccc(OC(=O)N(C)Cc3cccc(-c4ccncc4)c3)cc2)cc1,inactive
12,Cc1sc2c(c1C)C(c1ccc(Cl)cc1)=NC(CC(=O)OC(C)(C)C)c1nnc(C)n1-2 (stereo not given),inactive
13,CCN1C[C@]2(COC)CC[C@H](O)[C@@]34C5C[C@@H]6[C@@H](OC)C[C@@](OC(C)=O)(C5[C@@H]6OC(C)=O)[C@H]([C@H](OC)C23)[C@@H]14 (stereo not given in full),inactive
14,C=CCN1CCC2(C)c3cc(O)ccc3C[C@H]1[C@H]2C,inactive
15,CCCCCn1cc(C(=O)Oc2cccc3cccnc23)c2ccccc21,inactive
16,Oc1ccc2c3c1O[C@H]1c4[nH]c5c(N=C=S)cccc5c4C[C@@]4(O)[C@@H](C2)N(CC2CC2)CC[C@]314,inactive
17,CO[C@@H](/C=C/CC/C=C/C(=O)O)[C@@H](O)[C@H](C)[C@@H](O)/C(C)=C/[C@H](C)C(=O)CCCC1CC(=O)NC(=O)C1,inactive
18,COc1ccc2c(c1)[nH]c1c(C)nccc12,inactive
19,CC[C@H](C)[C@@H]([C@@H](CC(=O)N1CCC[C@H]1[C@H](OC)[C@@H](C)C(=O)N[C@@H](Cc1ccccc1)c1nccs1)OC)N(C)C(=O)[C@@H](NC(=O)C(C)(C)N)C(C)C (H-[Aib]V[Dil][Dolaproine]-Doe),inactive
20,C=C(C)[C@@H]1[C@H]2OC(=O)[C@H]1[C@]1(O)C[C@H]3O[C@]34C(=O)O[C@H]2[C@]14C,inactive

row,Compound,Potency
1,CC[C@H]1C2CC3[C@@H]4N(C)c5ccccc5[C@]45C[C@@H]([C@H]2[C@H]5O)N3[C@H]1O,inactive
2,O=C1Nc2ccc3ncsc3c2/C1=C/c1cnc[nH]1,inactive
3,N#Cc1cn([C@@H]2O[C@H](CO)[C@H](O)[C@@H]2O)c2ncnc(N)c12,inactive
4,CC1=CC(=O)[C@@H](O)[C@@]2(C)C1C[C@H]1OC(=O)[C@H](O)[C@@]3(O)[C@@H](C)[C@@H](O)[C@H](O)C2[C@@]13C (stereo not given in full),inactive
5,NC(=O)c1ncn2c1CN=C(c1ccccc1Br)c1cc(F)ccc1-2,inactive
6,C[C@@H](CN1CCC(n2c(=O)[nH]c3cc(Br)ccc32)CC1)NC(=O)[C@@H]1C[C@H]1c1ccccc1,inactive
7,NCCCCCNC1(c2ccccc2)CCCCC1,inactive
8,CC(C)[C@H]1OC(=O)[C@H](Cc2ccccc2)N(C)C(=O)[C@@H](C(C)C)OC(=O)[C@H](Cc2ccccc2)N(C)C(=O)[C@@H](C(C)C)OC(=O)[C@H](Cc2ccccc2)N(C)C1=O,inactive
9,C[C@]12CC(O)C3[C@@H](CCC4C[C@@H](O)CC[C@@]43CO)[C@@]1(O)CCC2C1=CC(=O)OC1 (stereo not given in full),62.1 µM (active)
10,C[C@@H]1O[C@@H](OC2CCC3(C=O)C(CCC4C3CCC3(C)C(C5=CC(=O)OC5)C(O)CC43O)C2)[C@H](O)[C@H](O)[C@H]1O[C@@H]1O[C@H](CO)[C@@H](O)[C@H](O)[C@H]1O (stereo not given in full),inactive
11,C=C1C(=O)CC2OC2(C)CC2OC(=O)C(=C)C2C(O)C1OC(=O)/C(C)=C\C (stereo not given),inactive
12,CC=C1CN(C=O)[C@H]2C[C@@H]1[C@@H](C(=O)OC)[C@@]13CCOC21Nc1ccccc13 (stereo not given in full),44 µM (active)
13,C[C@@H]1CN(Cc2ccc(F)cc2)CCN1C(=O)COc1ccc(Cl)cc1NC(N)=O,inactive
14,CCC(C)C1NC(=O)C(C(C)=O)=C1O (stereo not given),inactive
15,N#Cc1ccc(N2CCN(C(=O)COc3ccc4[nH]cc(CCN)c4c3)CC2)cc1,inactive
16,C=C1[C@@H](C)[C@H]2[C@H](Cc3ccccc3)NC(=O)[C@]23OC(=O)/C=C/C(=O)CCC[C@@H](C)C/C=C/[C@H]3[C@@H]1O,inactive
17,CC1=CC2OC3CC(O)[C@](C)([C@@]2(C)C(O)C1=O)[C@]31CO1 (stereo not given in full),inactive
18,CC(C)(C)[C@]1(O)C[C@@H]2OC(=O)C[C@@]23C(=O)O[C@@H]2OC(=O)[C@@H](O)[C@]213,inactive
19,C[C@@H]1CCC2[C@@H](C)C(=O)OC3O[C@@]4(C)CCC1[C@]32OO4 (stereo not given in full),inactive
20,CN1CCC2=C(C1)c1ccccc1Cc1ccccc12,inactive
